# Laboratory results from PubChem BioAssay AID2108 (National Center for Advancing Translational Sciences (NCATS), 2009).
# Records with an inconclusive call do not appear. The source made the active and inactive calls. Calls follow the shape of the dose curve; as a rule, active = well fitted curve in the direction sought with a large enough effect; inconclusive = small, poorly fitted or top-dose-only effect, or effect the other way, or another doubt; inactive = no such curve, though single readings can be large or run the other way.
# Target: Alpha-galactosidase A (Homo sapiens) (UniProt P06280)
# Sequence (P06280 32-429 limits assumed): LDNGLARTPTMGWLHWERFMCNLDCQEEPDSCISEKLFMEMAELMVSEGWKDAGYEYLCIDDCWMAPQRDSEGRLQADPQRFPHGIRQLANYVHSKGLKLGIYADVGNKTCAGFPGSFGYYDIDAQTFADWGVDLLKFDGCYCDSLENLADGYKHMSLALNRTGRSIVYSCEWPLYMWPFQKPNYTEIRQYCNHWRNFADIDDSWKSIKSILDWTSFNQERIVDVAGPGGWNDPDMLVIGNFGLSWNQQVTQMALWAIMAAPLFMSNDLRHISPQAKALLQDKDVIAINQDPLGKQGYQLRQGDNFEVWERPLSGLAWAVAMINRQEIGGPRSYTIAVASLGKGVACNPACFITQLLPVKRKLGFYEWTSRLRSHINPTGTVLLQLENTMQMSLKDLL
# Assay: Confirmation of Inhibitors of Human alpha-Galactosidase Using Spleen Homogenate; also: 0% is about no effect
# Conditions: alpha-galactosidase enzyme activity; series mostly up to 56.2 µM; activity change: at the top concentration
# Description: NIH Chemical Genomics Center [NCGC]
# NIH Molecular Libraries Probe Production Centers Network [MLPCN]
# Assay Submitter (PI): Wei Zheng
# Alpha-galactosidase is a homodimeric glycoprotein that hydrolyzes the terminal alpha-galactosyl moieties from glycolipids and glycoproteins. Deficiency of this enzyme results in Fabry Disease with progressive accumulation of globotriaosylceramide and other glycosphingolipids in vascular endothelial cells that causes renal failure, myocardial infarction and stroke, and premature death in patients. It has been reported that the improper folding and trafficking of alpha-galactosidase resulting from genetic mutations may account for a significant number of Fabry patients. […] We optimized this alpha-galactosidase assay in 1536-well plate format for identification of novel small molecule inhibitors or activators with structures other than the sugar analogs in order to develop new pharmacological chaperones. In particular, this assay is directed towards discovering compounds active in more natural setting, tissue homogenate, that may have been missed by screens of the purified enzyme under more stringent conditions. This assay attempted to confirm hits from the primary screening.
# NCGC Assay Protocol Summary:
# This is a fluorogenic enzyme assay with 4-methylumbelliferyl-alpha-D-galactopyranoside as the substrate and human spleen homogenate containing alpha-galactosidase as the enzyme preparation. Upon hydrolysis of this fluorogenic substrate, the resulting product, 4-methylumbelliferone (which excites at 365 nm and emits at 440 nm) can be detected by a fluorescence plate reader. Data were normalized to the controls for basal activity (without enzyme) and 100% activity (with enzyme). The AC50 values were determined from concentration-response data modeled with the standard Hill equation.
# Assay buffer: 50 mM citric acid (titrated with potassium phosphate to pH 5.0), 0.01% Tween-20 (pH 5.0 is an optimal condition for this enzyme assay)
# 1536-well assay protocol for the alpha-galactosidase from human spleen homogenate:
# (1) Add 2 ul/well spleen homogenate (1 ug)
# (2) Add 23 nL compounds in DMSO solution. The final titration was 0.5 nM to 58 uM.
# (3) Add 2 ul of substrate (1 mM final)
# (4) Incubate at 37C for 40 min
# (5) Add 2 ul stop solution (1M NaOH and 1M Glycine mixture, pH 10)
# (6) Detect the assay plate in a ViewLux plate reader (PerkinElmer) with Ex=365 nm and Em=440nm.
# Keywords: Alpha-galactosidase, Fabry Disease, pharmacological chaperone, chaperone therapy, high throughput screening, alpha- galactosidase inhibitor, MLSMR, MLSCN, NIH Roadmap, qHTS and NCGC
row,SMILES,activity change
1,NC(=S)NN=C1c2cc(S(=O)(=O)N3CCOCC3)ccc2-c2ccc(S(=O)(=O)N3CCOCC3)cc21,5.73% (inactive)
2,C[C@H](NC(=O)/C(C#N)=C/c1ccc(O)c(O)c1)c1ccccc1,3.29% (inactive)
3,COc1ccc(/C=C/c2nnc(NC(=O)COc3ccc(Cl)cc3)s2)cc1,5.82% (inactive)
4,CCc1sc(-c2cc3ccc(O)cc3oc2=O)nc1-c1ccccc1,3.17% (inactive)
5,Clc1ccc(-c2ccnc(Oc3cc(Cl)ccc3Cl)n2)cc1,-1.17% [at 23.6 µM] (inactive)
6,CC1OC(OC2C(CO)OC(OC3C(CO)OC(O)C(O)C3O)C(O)C2O)C(O)C(O)C1NC1C=C(CO)C(O)C(O)C1O (stereo not given),-3.24% (inactive)
7,O=C(O)c1c(-c2ccccc2)c2oc3ccccc3c2[nH]c1=O,12.2% [at 23.6 µM] (inactive)
8,O=C(c1ccccc1)N1CCN(S(=O)(=O)c2ccccc2)CC1,12% (inactive)
9,Cc1ccc(-c2cc(C(=O)N/N=C/c3c(C)nn(-c4ccccc4)c3C)n[nH]2)s1,2.27% (inactive)
10,COc1cc(NC(=O)CN2CCN(c3ccccc3F)CC2)c(C)cc1[N+](=O)[O-],1.56% [at 23.6 µM] (inactive)
11,CCc1sc(-c2cc3cc(Cl)ccc3oc2=O)nc1-c1ccccc1,26% (inactive)
12,O=C(O)c1cc(NCc2c(F)cccc2Cl)ccc1N1CCOCC1,-8.02% (inactive)
13,Cc1sc(-c2cc3c(ccc4ccccc43)oc2=O)nc1-c1ccccc1,6.32% (inactive)
14,COc1ccc(/C=C/c2nnc(NC(=O)CSc3ccc(C)cc3)s2)cc1,23.5% (inactive)
15,CC(=O)c1ccc(NC(=O)COc2ccccc2-c2nc(C)no2)cc1,-1.56% (inactive)
16,CCCc1cc(-c2nc(N)ncc2-c2ccc3c(c2)OCCCO3)c(O)cc1OC,-7.45% (inactive)
17,COc1ccc(NC(=O)CC2Nc3cc(C)c(C)cc3NC2=O)c([N+](=O)[O-])c1 (stereo not given),-2.6% (inactive)
18,O=C(COC(=O)c1ccccc1Br)NCCc1ccc(F)cc1,-1.68% [at 23.6 µM] (inactive)
19,CCN(CC)S(=O)(=O)c1ccc2c(c1)C(=NNc1ccccc1)c1cc(S(=O)(=O)N(CC)CC)ccc1-2,-3.74% (inactive)
20,Cc1ccc2nc(-c3ccccc3N)[nH]c2c1,20.8% (inactive)

row,SMILES,activity change
1,CC(=O)c1ccc(N2CCN(S(=O)(=O)c3ccc4c(c3)CC(=O)N4)CC2)cc1,2.16% (inactive)
2,Cc1cccc(S(=O)(=O)c2c(N)n(-c3ccccc3)c3nc4ccccc4nc23)c1,18.9% [at 23.6 µM] (inactive)
3,CCOc1c(Cl)cc(CNc2ccc3[nH]c(=O)[nH]c3c2)cc1OC,-5.26% (inactive)
4,O=[N+]([O-])c1ccccc1Nc1ccc(O)cc1,-2.47% (inactive)
5,CC(C)Cn1c(SCC(=O)N2CCCCC2)nc2ccccc2c1=O,2.74% [at 23.6 µM] (inactive)
6,O=S(=O)(c1cccc(Cl)c1)N1CCOCC1,1.69% (inactive)
7,CC/C(=C(\c1ccccc1)c1ccc(OCCN(C)C)cc1)c1ccccc1,-11.7% [at 287 µM] (inactive)
8,CC(C)(C)OC(=O)NCCCC[C@H](NC(=O)c1[nH]cnc1C(=O)Nc1ccc(CNC(=O)OC(C)(C)C)cc1)C(=O)OC(C)(C)C,-6.8% (inactive)
9,COc1ccc2cc(C#N)c(=O)oc2c1,-0.469% (inactive)
10,CCOC(=O)c1ccc(NC(=O)c2ccccc2)cc1,5.58% [at 23.6 µM] (inactive)
11,CCN1CCc2nc(NC(=O)CC(c3ccccc3)c3ccccc3)sc2C1,-4.56% (inactive)
12,COc1cccc2cc(-c3nc(-c4ccc(C)cc4)c(C)s3)c(=O)oc12,6.04% (inactive)
13,Cc1ccc(-c2nc(-c3cc4cc(Cl)ccc4oc3=O)sc2C)cc1,9.45% (inactive)
14,COc1cccc(NC(=S)NCc2ccc3c(c2)cc(C)n3C)c1,-0.234% (inactive)
15,CCOc1c(Br)cc(CNc2ccc(N3CCOCC3)cc2)cc1OC,-4.15% (inactive)
16,COC(=O)c1ccc(CSc2cc(C)c3cccc(C)c3n2)o1,-0.608% [at 23.6 µM] (inactive)
17,Cc1c(C#N)c(N)nc2c3c(sc12)NC(=O)CC3c1ccc(Cl)cc1 (stereo not given),8.86% (inactive)
18,O=S(=O)(c1ccc(Br)cc1)N1CCOCC1,9.71% (inactive)
19,CCc1cc(-c2n[nH]c(C)c2-c2nc3ccccc3n2C)c(O)c(CN2CCN(C)CC2)c1O,4.12% (inactive)
20,Cc1ccc(S(=O)(=O)N2CCN(C(=O)N(c3ccccc3)c3ccccc3)CC2)cc1,7.46% (inactive)
